{
  "source": "PubChem BioAssay (Tox21)",
  "note": "Results filed as inconclusive are left out. Entries that show only a call come without a potency. Activity calls are given as the source filed them. Unless noted, the call rests on the fitted dose curve.",
  "data": [
    {"system": "not listed separately", "test": "cAMP Responsive Elements (CRE) small molecule antagonists, cell-based qHTS assay (AID 1963591; active means well fitted inhibition curve with a large enough effect in the signal ratio in the repeat runs, not every such curve was filed as active; the % refers to the signal ratio)", "details": "CRE-bla HEK293T, beta-lactamase FRET ratio; series mostly up to 92.4 µM", "how_it_was_run": "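Antagonist mode: test compounds are co-incubated with the adenylyl cyclase activator NKH477 (0.25 uM final) on CRE-bla HEK293T cells for 3 h at 37 °C, followed by LiveBLAzer substrate loading.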", "values": [
      {"smiles": "C=CC=O", "Potency": "inactive"},
      {"smiles": "CCC(C)(C#N)N=NC(C)(C#N)CC", "note": "(stereo unspecified)", "Potency": "inactive"},
      {"smiles": "c1nc[nH]n1", "Potency": "inactive"},
      {"smiles": "c1ccc(Nc2ccc3ccccc3c2)cc1", "Potency": "inactive"},
      {"smiles": "CCOP(=O)(OCC)OP(=O)(OCC)OCC", "Potency": "inactive"},
      {"smiles": "Nc1cccnc1", "Potency": "inactive"},
      {"smiles": "Clc1ccccc1Cl", "Potency": "inactive"},
      {"smiles": "CCN(CC)C(=S)S", "Potency": "inactive"},
      {"smiles": "CC(C)Nc1nc(Cl)nc(NC(C)C)n1", "Potency": "inactive"},
      {"smiles": "Nc1ccc(-c2ccc(N)c(N)c2)cc1N", "Potency": "inactive"},
      {"smiles": "CC(C)OS(C)(=O)=O", "Potency": "inactive"},
      {"smiles": "CCCCOC(=O)c1ccccc1C(=O)O", "Potency": "inactive"},
      {"smiles": "CCCCCCCCCl", "Potency": "inactive"},
      {"smiles": "O=S(=O)(O)OOS(=O)(=O)O", "Potency": "inactive"},
      {"smiles": "ClCC(Br)CBr", "note": "(stereo unspecified)", "Potency": "inactive"},
      {"smiles": "CC(C)C#N", "Potency": "inactive"},
      {"smiles": "CCOC(=O)CC(SP(=O)(OC)OC)C(=O)OCC", "note": "(stereo unspecified)", "Potency": "inactive"},
      {"smiles": "CCCCCON=O", "Potency": "inactive"},
      {"smiles": "FC(F)(F)c1ccc(Cl)cc1", "Potency": "inactive"},
      {"smiles": "CON(C)C(=O)Nc1ccc(Cl)cc1", "Potency": "inactive"},
      {"smiles": "COP(=S)(OC)Oc1ccc([N+](=O)[O-])cc1", "Potency": "inactive"},
      {"smiles": "CCCCCCCCC(=O)NCc1ccc(O)c(OC)c1", "Potency": "inactive"},
      {"smiles": "COc1c(C(C)(C)C)cc([N+](=O)[O-])c(C)c1[N+](=O)[O-]", "Potency": "inactive"},
      {"smiles": "Cc1ccc(N)cc1", "Potency": "inactive"},
      {"smiles": "CCCCCCCCCCCCCCCC[N+](C)(C)C", "Potency": "inactive"},
      {"smiles": "CCc1cnc(C2=NC(C)(C(C)C)C(=O)N2)c(C(=O)O)c1", "note": "(stereo unspecified)", "Potency": "inactive"},
      {"smiles": "CCCCCBr", "Potency": "inactive"},
      {"smiles": "COP(=S)(OC)Oc1ccc(Sc2ccc(OP(=S)(OC)OC)cc2)cc1", "Potency": "inactive"},
      {"smiles": "CC(=O)CCC(C)=O", "Potency": "inactive"},
      {"smiles": "CCOP(=O)(O)OCC", "note": "(tested in a mixture with another compound)", "Potency": "inactive"},
      {"smiles": "O=[N+]([O-])c1ccc(Cl)c(Cl)c1", "Potency": "inactive"},
      {"smiles": "CCCCNC(=O)n1c(NC(=O)OC)nc2ccccc21", "Potency": "inactive"},
      {"smiles": "CCC(Cl)[N+](=O)[O-]", "note": "(stereo unspecified)", "Potency": "inactive"},
      {"smiles": "CCCCCCCCCCCC(=O)O", "Potency": "inactive"},
      {"smiles": "OC(Cc1ccccc1Cl)(Cn1cncn1)C1(Cl)CC1", "note": "(stereo unspecified)", "Potency": "inactive"}
    ]},
    {"molecular_target": "Beta-2 adrenergic receptor (Homo sapiens) (UniProt P07550)", "sequence (P07550 whole entry, looked up)": "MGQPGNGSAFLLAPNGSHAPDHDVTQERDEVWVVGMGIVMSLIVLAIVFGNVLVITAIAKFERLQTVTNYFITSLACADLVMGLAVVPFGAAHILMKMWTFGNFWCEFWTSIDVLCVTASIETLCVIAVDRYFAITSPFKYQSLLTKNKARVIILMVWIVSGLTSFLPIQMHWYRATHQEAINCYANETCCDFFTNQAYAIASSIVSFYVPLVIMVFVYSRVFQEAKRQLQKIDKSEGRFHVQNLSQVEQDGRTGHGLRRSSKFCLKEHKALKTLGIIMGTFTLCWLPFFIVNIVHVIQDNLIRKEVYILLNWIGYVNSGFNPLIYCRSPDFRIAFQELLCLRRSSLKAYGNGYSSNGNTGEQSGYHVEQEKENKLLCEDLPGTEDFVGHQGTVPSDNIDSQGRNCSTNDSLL", "test": "Adrenergic beta2 receptor (ADRB2) small molecule antagonists, cell-based qHTS assay (AID 1963592); further: nearly all actives have a fitted effect of over 50% in size", "details": "CHO-ADRB2 cells, isoproterenol-stimulated cAMP HTRF ratio, 0.5 h; series mostly up to 92.4 µM", "how_it_was_run": "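Cells (CHO, stable ADRB2 overexpression) incubated 18-20hr at 37C; compounds added from DMSO; agonist mix (1nM isoproterenol, 100uM IBMX, 25uM Ro-20-1724) added; 0.5hr RT; d2-cAMP and anti-cAMP-cryptate added; 1hr RT; 665/615 nm read.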", "values": [
      {"smiles": "C=CC=O", "Potency": "inactive"},
      {"smiles": "CCC(C)(C#N)N=NC(C)(C#N)CC", "note": "(stereo unspecified)", "Potency": "inactive"},
      {"smiles": "c1nc[nH]n1", "Potency": "inactive"},
      {"smiles": "c1ccc(Nc2ccc3ccccc3c2)cc1", "Potency": "inactive"},
      {"smiles": "CCOP(=O)(OCC)OP(=O)(OCC)OCC", "Potency": "inactive"},
      {"smiles": "Nc1cccnc1", "Potency": "inactive"},
      {"smiles": "Clc1ccccc1Cl", "Potency": "inactive"},
      {"smiles": "CCN(CC)C(=S)S", "Potency": "inactive"},
      {"smiles": "CC(C)Nc1nc(Cl)nc(NC(C)C)n1", "Potency": "inactive"},
      {"smiles": "Nc1ccc(-c2ccc(N)c(N)c2)cc1N", "Potency": "inactive"},
      {"smiles": "CC(C)OS(C)(=O)=O", "Potency": "inactive"},
      {"smiles": "CCCCOC(=O)c1ccccc1C(=O)O", "Potency": "inactive"},
      {"smiles": "CCCCCCCCCl", "Potency": "inactive"},
      {"smiles": "C#CCOS(=O)OC1CCCCC1Oc1ccc(C(C)(C)C)cc1", "note": "(stereo unspecified)", "Potency": "inactive"},
      {"smiles": "O=S(=O)(O)OOS(=O)(=O)O", "Potency": "inactive"},
      {"smiles": "ClCC(Br)CBr", "note": "(stereo unspecified)", "Potency": "inactive"},
      {"smiles": "CC(C)C#N", "Potency": "inactive"},
      {"smiles": "CCOC(=O)CC(SP(=O)(OC)OC)C(=O)OCC", "note": "(stereo unspecified)", "Potency": "inactive"},
      {"smiles": "CCCCCON=O", "Potency": "inactive"},
      {"smiles": "CON(C)C(=O)Nc1ccc(Cl)cc1", "Potency": "inactive"},
      {"smiles": "COP(=S)(OC)Oc1ccc([N+](=O)[O-])cc1", "Potency": "inactive"},
      {"smiles": "CCCCCCCCC(=O)NCc1ccc(O)c(OC)c1", "Potency": "inactive"},
      {"smiles": "COc1c(C(C)(C)C)cc([N+](=O)[O-])c(C)c1[N+](=O)[O-]", "Potency": "inactive"},
      {"smiles": "Cc1ccc(N)cc1", "Potency": "inactive"},
      {"smiles": "CCCCCCCCCCCCCCCC[N+](C)(C)C", "Potency": "inactive"},
      {"smiles": "CCc1cnc(C2=NC(C)(C(C)C)C(=O)N2)c(C(=O)O)c1", "note": "(stereo unspecified)", "Potency": "inactive"},
      {"smiles": "CCCCCBr", "Potency": "inactive"},
      {"smiles": "COP(=S)(OC)Oc1ccc(Sc2ccc(OP(=S)(OC)OC)cc2)cc1", "Potency": "inactive"},
      {"smiles": "CC(=O)CCC(C)=O", "Potency": "inactive"},
      {"smiles": "CCOP(=O)(O)OCC", "note": "(tested in a mixture with another compound)", "Potency": "inactive"},
      {"smiles": "O=[N+]([O-])c1ccc(Cl)c(Cl)c1", "Potency": "inactive"},
      {"smiles": "CC(C)(O)C(=O)Nc1ccc([N+](=O)[O-])c(C(F)(F)F)c1", "Potency": "inactive"},
      {"smiles": "CCCCNC(=O)n1c(NC(=O)OC)nc2ccccc21", "Potency": "inactive"},
      {"smiles": "CCC(Cl)[N+](=O)[O-]", "note": "(stereo unspecified)", "Potency": "inactive"},
      {"smiles": "CCCCCCCCCCCC(=O)O", "Potency": "inactive"},
      {"smiles": "OC(Cc1ccccc1Cl)(Cn1cncn1)C1(Cl)CC1", "note": "(stereo unspecified)", "Potency": "inactive"}
    ]}
  ]
}
